Bioassay records as filed in PubChem.
Many of the other results were omitted from the sample, so hits are more common in it than they were.
14-3-3g Raf – 14-3-3 gamma protein interaction modulation | actives 0.19% (n = 160,000) | P61981 | AID 422 | FP, 14-3-3gamma / TMR-pS259-Raf peptide binding | inhibition, % at 40 µM; in the data active = inhibition above about 30%;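 also: 0% = protein plus tracer without compound and 100% = blank with tracer alone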
Target sequence (P61981 whole entry, looked up): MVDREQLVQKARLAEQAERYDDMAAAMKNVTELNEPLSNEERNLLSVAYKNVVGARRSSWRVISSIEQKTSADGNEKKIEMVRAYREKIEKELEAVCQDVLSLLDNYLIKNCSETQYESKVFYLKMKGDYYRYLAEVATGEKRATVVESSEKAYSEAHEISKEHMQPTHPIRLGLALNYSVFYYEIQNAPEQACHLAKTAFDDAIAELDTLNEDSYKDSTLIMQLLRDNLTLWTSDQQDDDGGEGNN
* = called active by the depositor.

SMILES	14-3-3g Raf
O=C(Nc1cc(C(=O)Nc2ccc(S(=O)(=O)O)cc2S(=O)(=O)O)cc(C(=O)Nc2ccc(S(=O)(=O)O)cc2S(=O)(=O)O)c1)Nc1cc(C(=O)Nc2ccc(S(=O)(=O)O)cc2S(=O)(=O)O)cc(C(=O)Nc2ccc(S(=O)(=O)O)cc2S(=O)(=O)O)c1	31.8*
O=C(NCc1cccs1)c1cc(S(=O)(=O)N2CCOCC2)ccc1F	-6.8
COCCCN1C(=S)NC2c3cccc(OC)c3OC1(C)C2C(=O)Nc1ccc(Cl)cc1 (stereo not drawn)	0.6
CCCNC(=O)c1c(CC)c(-c2ccccc2)nc2ccccc12	-9.0
CCOC(=O)c1ccc(NC2=CC(=NS(=O)(=O)c3ccc(OC)cc3)c3ccccc3C2=O)cc1	81.7*
Cc1cccc(Nc2ccc3noc4c3c2C(=O)c2ccccc2-4)c1	-126.0
CCCOc1ccc(OC(=O)c2cccc(C(=O)OCC)n2)cc1	1.5
O=C(O)c1cccnc1SC1CC(=O)N(c2ccc3c(c2)OCO3)C1=O (stereo not drawn)	-51.3
O=C1c2cccc3c(Cl)ccc(c23)C(=O)N1c1ccccc1	-4.0
O=C(Nc1ccccc1O)c1ccc(Oc2ccc([N+](=O)[O-])cc2)cc1	-5.3
CCOC(=O)CCCSc1nc2sc3c(c2c(=O)n1-c1ccccc1)CCCC3	10.3
O=C(NC1CCCCC1)c1ccc(CS(=O)c2ccccc2)o1 (stereo not drawn)	-5.2
CCOc1ccc2[nH]c(=O)c(CN(C(=O)N3CCOCC3)C3CC3)cc2c1	-6.7
CCCSc1nnc2c(n1)OC(c1ccsc1)Nc1ccc(Br)cc1-2 (stereo not drawn)	-65.3
CN1CCc2c(sc(/N=C/c3ccco3)c2C(N)=O)C1	47.8*
O=C(CN1C(=O)c2ccc([N+](=O)[O-])cc2C1=O)Nc1ccccc1[N+](=O)[O-]	3.1
O=C1c2ccccc2-c2onc3ccc(NCc4ccco4)c1c23	81.9*
CCOc1ccc(C(=O)N2CC(=O)Nc3ccc(Br)cc3C2c2ccc(F)cc2)cc1 (stereo not drawn)	-3.5
Nc1cc(-c2ccco2)no1	-3.7
COC(=O)CC1SC(=O)NC1=Nc1ccc(O)cc1 (stereo not drawn)	-6.5
CC1=C(C(=O)OC(C)C)C(c2ccc(Br)cc2)C2=C(CC(c3ccccc3)CC2=O)N1 (stereo not drawn)	8.6
Cc1c(C(=O)Nc2cccc(C(F)(F)F)c2)cccc1[N+](=O)[O-]	-2.7
O=C(O)CC(C(=O)OC1CCCCC1)N1CCOCC1 (stereo not drawn)	3.1
CCCOc1ccc(C2/C(=C(/O)c3ccccc3)C(=O)C(=O)N2CCCN(C)C)cc1OC (stereo not drawn)	34.9*
CCCSc1nnc2c(n1)OC(c1ccncc1)Nc1ccccc1-2 (stereo not drawn)	-8.9
SMILES	14-3-3g Raf
COC(=O)c1sc2cc([N+](=O)[O-])cc(OCC(F)(F)F)c2c1N	-310.7
CC(=O)N1CC=C2C(C#N)=C(N)C(C#N)(C#N)[C@H](c3ccoc3)[C@H]2C1	-8.4
CCc1cccc(C)c1NC(=O)c1cc(S(=O)(=O)NCCC2=CCCCC2)ccc1F	-8.3
CCCSc1nnc2c(n1)OC(c1cc3c(cc1Cl)OCO3)Nc1ccccc1-2 (stereo not drawn)	-49.5
CSc1nnc2c(n1)OC(c1ccsc1)Nc1ccccc1-2 (stereo not drawn)	-3.2
Nc1ccc(NCCO)c(N)c1	90.7*
COc1ccc(N2CCN(CCNC(=O)c3cccn4c(=O)c5cc6ccccc6cc5nc34)CC2)cc1	178.9*
COc1ccc(/C(O)=C2\C(=O)C(=O)N(Cc3ccco3)C2c2cccc(O)c2)cc1 (stereo not drawn)	-4.1
CCCSc1nnc2c(n1)OC(c1ccccc1Cl)Nc1ccccc1-2 (stereo not drawn)	33.4*
CC(=O)Oc1ccccc1N1C(=O)c2ccccc2C1=O	3.0
C=CCSc1nnc2c(n1)OC(c1cccnc1)Nc1ccccc1-2 (stereo not drawn)	-17.2
Cc1ccc([N+](=O)[O-])cc1NC(=O)c1cccc(S(=O)(=O)N2CCCCC2)c1	-3.2
Cc1ccc2nc(N=C(NC(=O)c3ccccc3)NC(=O)c3ccccc3)nc(C)c2c1	5.9
Cc1ccc2sc(-c3ccc(NC4=CC(=O)CC(C)(C)C4)cc3)nc2c1	-62.2
Nc1cc(=O)[nH]c(SCC(=O)Nc2nccs2)n1	-3.6
CCSc1nnc2c(n1)OC(c1ccc(C)cc1)Nc1ccccc1-2 (stereo not drawn)	5.1
COc1ccc(C2=NN(c3ccccc3)C(c3ccc(OC)cc3)C2)cc1 (stereo not drawn)	-33.7
COc1cccc2cc(C(=O)C[n+]3ccc(N(C)C)cc3)c(=O)oc12	-5.4
C=CCOc1cccc(C2Nc3ccccc3-c3nnc(SCC=C)nc3O2)c1 (stereo not drawn)	139.7*
O=[N+]([O-])c1cc(Br)c(O)c(C=Nc2ccc3nc(-c4cccc(F)c4)oc3c2)c1	-15.1
O=C1c2ccccc2-c2ccc(Br)c3cccc1c23	-0.5
COc1ccc(Cl)cc1NC(=O)Cn1c(=O)n(-c2cc(C)cc(C)c2)c(=O)c2sccc21	1.6
O=C(O)CSc1nnc2c(n1)OC1(CCCC1)Nc1ccccc1-2	-4.0
N#Cc1c(N=Cc2ccc([N+](=O)[O-])cc2)sc2c1CCC2	135.5*
O=C(Nc1cccc(C(F)(F)F)c1)c1ccc(Br)c([N+](=O)[O-])c1	73.4*
SMILES	14-3-3g Raf
CC1=C(C(=O)Nc2ccccc2)C(c2ccc([N+](=O)[O-])cc2)NC(=S)N1 (stereo not drawn)	3.5
O=C(NCCN1CCOCC1)c1cccn2c(=O)c3cc4ccccc4cc3nc12	-9.5
Cc1ccc2cc3cc(C(=O)N4CC(C)CC(C)C4)oc3nc2c1 (stereo not drawn)	-3.8
O=C1C(=O)N(CCCn2ccnc2)C(c2ccncc2)/C1=C(\O)c1ccc(F)cc1 (stereo not drawn)	-0.1
COc1ccc(Cc2nc(-c3ccc(NC(=O)c4ccccn4)cc3)no2)cc1	-7.7
O=C(Oc1ccc2c3c(c(=O)oc2c1)CCCC3)C(F)(F)F	-3.9
CCCSc1nnc2c(n1)OC(c1ccsc1)Nc1ccccc1-2 (stereo not drawn)	63.8*
CNC(=O)C(Sc1ccccc1)c1ccccc1 (stereo not drawn)	124.8*
CCCCOc1ccc(C2C3=C(CC(C)(C)CC3=O)Nc3ccccc3N2C(=O)C(F)(F)F)cc1 (stereo not drawn)	2.0
O=C(CN1C(=O)c2ccc([N+](=O)[O-])cc2C1=O)Nc1ccc(Br)cc1C(=O)O	-1.8
CCOC(=O)c1ccc(NC(=O)CN2CCN(c3ccccc3)CC2)cc1	-5.3
CCOCCCNS(=O)(=O)c1ccc2c(c1)CCN2C(=O)C1CCC1	-9.5
Cc1ccc2cc3cc(C(=O)N4CCN(c5cccc(C)c5C)CC4)oc3nc2c1	57.1*
COC(=O)c1cc(C(=O)NCCCN(C)C)cc([N+](=O)[O-])c1	-11.7
Cc1c(NC(=O)c2ccccc2)cc(S(=O)(=O)c2ccc(Cl)cc2)c(O)c1C	-12.2
Cc1c(C(=O)NCc2ccccn2)oc2ccc(S(=O)(=O)N3CCC(C)CC3)cc12	62.7*
CCOc1ccc(NC(=O)CSc2nc(N)cc(=O)[nH]2)cc1	-2.3
COc1ccc(OC)c(C2C3CN(C(C)C)CC=C3C(C#N)=C(N)C2(C#N)C#N)c1 (stereo not drawn)	-26.8
O=C(Nc1cccc(C(F)(F)F)c1)c1ccc(NC(=O)c2cccc(Br)c2)cc1	-14.7
